Screens from PubChem.
The list is not random: actives were taken first. Their share in the collection is about 7%.
BAZ2B block: BAZ2B (human) inhibition. AID 504333. Q9UIF8. Potency, µM (highest dose often 114 µM), without a hit: at the top dose activity change, negative = inhibition, actives largely listed as inhibitors. AlphaScreen BAZ2B-H3K14Ac peptide displacement. 360,000 compounds, 4.4% hits; note: potency is the fitted concentration of half-maximal effect; % is set by controls: 0 for no effect and ±100 for the full control effect; nearly all actives have a fitted effect of over 60% in size
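Inhibition is scored as reduced AlphaScreen emission. The BAZ2B/b-H3(5-23)K14Ac complex (50 nM each) in PBS pH 7.4, 0.01% Tween-20 meets compound (up to 110 uM) for 30 min at RT before bead addition.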
GCN5L2 inh: blocks human GCN5L2 histone acetyltransferase. Q92830. AID 504327. Potency, µM (doses to about 58.9 µM), without a hit: at the highest dose activity change, negative = inhibition, actives largely listed as inhibitors. GCN5L2 HAT assay, ThioGlo1 CoA-SH fluorescence. 390,000 compounds, 0.21% hits; note: potency is the fitted concentration of half-maximal effect; % is set by controls: 0 for no effect and ±100 for the full control effect
Target sequence (Q92830 whole entry, looked up): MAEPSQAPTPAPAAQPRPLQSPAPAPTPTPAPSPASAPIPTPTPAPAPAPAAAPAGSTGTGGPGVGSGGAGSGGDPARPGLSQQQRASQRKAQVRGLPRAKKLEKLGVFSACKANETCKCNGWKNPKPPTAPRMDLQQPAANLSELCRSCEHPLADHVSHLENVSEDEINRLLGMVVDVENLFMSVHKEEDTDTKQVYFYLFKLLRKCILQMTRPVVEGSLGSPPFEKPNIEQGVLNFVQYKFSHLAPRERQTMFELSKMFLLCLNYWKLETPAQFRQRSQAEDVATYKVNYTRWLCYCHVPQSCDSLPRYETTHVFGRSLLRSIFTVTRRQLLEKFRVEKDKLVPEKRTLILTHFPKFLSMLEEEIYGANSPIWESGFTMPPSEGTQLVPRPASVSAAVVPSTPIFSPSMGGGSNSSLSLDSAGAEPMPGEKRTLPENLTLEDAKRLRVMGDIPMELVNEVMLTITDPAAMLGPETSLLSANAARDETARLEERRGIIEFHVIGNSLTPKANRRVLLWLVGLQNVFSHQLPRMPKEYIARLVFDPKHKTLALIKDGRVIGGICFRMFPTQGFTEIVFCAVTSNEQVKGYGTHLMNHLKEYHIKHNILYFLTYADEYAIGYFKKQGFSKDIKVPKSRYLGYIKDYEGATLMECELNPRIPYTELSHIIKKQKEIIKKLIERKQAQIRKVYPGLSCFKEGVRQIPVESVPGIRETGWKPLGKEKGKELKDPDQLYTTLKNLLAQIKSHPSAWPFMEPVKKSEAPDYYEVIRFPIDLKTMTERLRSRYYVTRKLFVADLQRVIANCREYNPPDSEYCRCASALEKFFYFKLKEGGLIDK
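Preincubate 20nM GCN5L2 with compound 15 min, RT → add 50uM ThioGlo1 + 75uM H3(1-25) + 70uM acetyl-CoA → read fluorescence 0 and 20 min. Primary qHTS; fluorescent artifacts likely.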
JMJD2A Tudor inh: JMJD2A Tudor domain (human) inhibition. O75164. AlphaScreen JMJD2A-Tudor / H3K4me3 peptide binding. Potency, µM (series often up to 114 µM), for inactives: top-dose activity change, negative = inhibition, actives largely listed as inhibitors. 390,000 compounds, 4.4% hits; note: potency is the fitted concentration of half-maximal effect; % is set by controls: 0 for no effect and ±100 for the full control effect; nearly all actives have a fitted effect of over 50% in size
PI5P4K alpha inh: blocks human PI5P4K alpha kinase activity; PI5P4Kalpha enzyme, ADP-Glo luminescence, 60 min; stronger effect = lower value; 330,000 compounds, 1.2% hits; AID 652105; P48426; max response, %; active = max response of -50% or lower; inconclusive = between -30% and -50%; inactive = -30% or higher; note: value at the top dose of about 77 µM; % is set by controls: 0 for no effect and ±100 for the full control effect
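Controls without substrate or without enzyme flank wells where PI5P4Kalpha converts substrate using 5 microM ATP (final). Incubation lasts 60 minutes at room temperature; ADP formed is read by ADP-Glo luminescence.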
PLK1 PBD block: PLK1 (human) polo-box domain binding inhibition. Plk1 PBD binding of FITC phosphopeptide, fluorescence polarization. Potency, µM, for the others: max response, negative = inhibition, hits mostly inhibitors. 360,000 compounds, 2.8% hits. AID 720504; note: potency is the fitted concentration of half-maximal effect; series mostly up to about 57 µM; % is set by controls: 0 for no effect and ±100 for the full control effect; nearly all actives have a fitted effect of over 65% in size
HP1b chromo inh: inhibitors of HP1-beta chromodomain binding to methylated histone tails | P83916 | AlphaScreen HP1-beta / biotin-H3K9me3 peptide binding | Potency, µM (highest dose often 114 µM), for inactives: at the highest dose activity change, negative = inhibition, usual class: inhibitors | 390,000 compounds, 0.56% hits; note: potency is the fitted concentration of half-maximal effect; nearly all actives have a fitted effect of over 70% in size
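Compound inhibition of the preformed complex between 50 nM HP1-beta and 50 nM biotinylated H3K9me3 peptide was read by AlphaScreen. Buffer was PBS pH 7.4 with 0.01% Tween-20. Incubations ran 30 min at room temperature, with 10 ug/mL donor/acceptor beads.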
An asterisk follows results filed as active; ? = inconclusive; · = not tested or not shown; ! = not active in a repeat; [ ] = another dose, or the depositor's remark. Unless noted, calls come from the whole dose curve; as a rule, active = well fitted curve in the direction sought with a large enough effect; inconclusive = small, poorly fitted or top-dose-only effect, or another doubt; inactive = no such curve, though single readings can be large; an effect the other way counts as inactive or inconclusive.

SMILES	BAZ2B block	GCN5L2 inh	JMJD2A Tudor inh	PI5P4K alpha inh	PLK1 PBD block	HP1b chromo inh
CCOc1cc(C=C2C(=O)NC(=S)NC2=O)ccc1O	·	·	32µM*	-77*	6µM*	?
COc1cc(CNCCc2ccc3c(c2)OCO3)ccc1O	2%	-3%	-15%	-5	5%	37%
CCc1ccc(N2C(=O)NC(=O)/C(=C/c3cccn3CCOc3ccc(C)cc3)C2=O)cc1	?	28%	-4%	-24	-10%	36%
COc1cccc(CCNCc2c(F)cccc2F)c1	40µM*	-4%	?	-5	?	?
O=C(Nc1cccc(F)c1)N1CCC2(CC1)CCN(C(=O)Oc1ccccc1)CC2	·	-2%	·	·	·	·
O=C1NC(=O)C(=Cc2ccc3ccccc3c2)C(=O)N1	-2%	-3%	-19%	-79*	4.2µM*	37%
COc1ccc2[nH]cc(CCN=C(NC(=O)c3ccccc3OC)Nc3nc(C)cc(C)n3)c2c1	25µM*	-13%	?	·	·	-4%
S=c1[nH]c2cc(Br)cnc2[nH]1	-24%	?	20µM*	?	13µM*	?
Oc1ccccc1/C=N/NP(=S)(c1ccccc1)c1ccccc1	·	-12%	-33%	12	-18%	63%
Nc1ccc(Oc2cccc(Oc3ccc(N)cc3)c2)cc1	40µM*	-8%	?	3	-11%	?
CCOc1cccc(CNC2CN3CCC2CC3)c1 (stereo unspecified)	1%	-2%[0.501 µM]	-7%	·	-8%	26%
COc1ccc(CCNCc2ccsc2)cc1OC	-7%	-5%	-17%	-4	-4%	25%
CCC1Nc2ncnc(N3CCN(c4ccccn4)CC3)c2N(Cc2ccc(Br)cc2)C1=O (stereo unspecified)	·	-9%	79µM*	-7	-17%	1%
OC(COCc1ccc(Cl)cc1)CN1CC=C(c2ccccc2)CC1 (stereo unspecified)	50µM*	-4%	1.1µM*!	-4	-18%	?
CCOC(=O)Cc1[nH]nc2c1C(c1ccoc1)C(C#N)=C(N)O2 (stereo unspecified)	-31%	-4%	-18%	·	?	38%
Cc1cc(/C=C2\C(=O)NC(=O)N(c3cccc(F)c3)C2=O)c(C)n1-c1cc(C(=O)O)cc(C(=O)O)c1	45µM*	-16%	79µM*	-81*	?	-14%
O=c1[nH]c(O)c(/C=C2\C=Nc3ccc(OCc4ccccc4)cc32)c(=O)[nH]1	?	-4%	?	-28	24µM*	17%
COc1ccccc1CCNCc1cc2c(cc1[N+](=O)[O-])OCO2	50µM*	1%	3.5µM*	2	-15%	-55%
COc1ccccc1C=C1C(=O)NC(=S)NC1=O	·	·	20µM*	-86*	24µM*	?
COCCNCCOc1ccc(C(C)(C)c2ccccc2)cc1	?	-1%	32µM*	1	2%	?
C[C@@H]1CO1	·	15%	·	·	·	·
Cc1cccc(-n2c(-c3cccs3)nc3ccccc3c2=O)c1	79µM*	23%	?	-2	7%	13%
Cn1c(SCC(=O)N2CCOCC2)nnc1-c1cccc(NC(=O)c2ccccc2)c1	·	-1%	89µM*	-14	-12%	14%
CNCCc1cnc[nH]1	·	47%	·	·	·	·
CN(C)C1C(=O)C(C(N)=O)C(=O)C2(O)C(=O)C3C(=O)c4c(O)cccc4C(C)(O)C3C(O)C12 (stereo unspecified)	·	10µM*	·	·	·	·
SMILES	BAZ2B block	GCN5L2 inh	JMJD2A Tudor inh	PI5P4K alpha inh	PLK1 PBD block	HP1b chromo inh
Cc1ccc(C(=O)c2cn(CC(=O)Nc3ccc(C(C)C)cc3)c3nc(C)ccc3c2=O)cc1	4%[57.1 µM]	-2%	?	·	·	-2%
S=C(c1ccc(Cl)cc1)N1CCOCC1	-2%	3%	-21%	·	28µM*	-32%
CN(C)[C@@H]1C(=O)C(C(N)=O)=C(O)[C@@]2(O)C(=O)C3=C(O)c4c(O)cccc4[C@@](C)(O)[C@H]3[C@H](O)[C@@H]12	2.8µM*	28µM*!	1.4µM*!	-85*	5.3µM*	4µM*!
CCCc1cc(=O)oc2cc(OCC(=O)N3CCN(Cc4ccc5c(c4)OCO5)CC3)ccc12	50µM*	-8%	-32%	-2	-5%	23%
C=CCN(CC(=O)c1sc(C(=O)OCC)nc1C)c1cccc(Br)c1	·	·	?	1	-3%	-2%
COCCN(C(=O)CCl)c1c(C)cccc1C	·	6%	·	·	·	·
Nc1c(C(=O)NCc2ccco2)c2nc3ccccc3nc2n1Cc1ccccc1	8%	-23%	24%	-8	-13%	77%
Cc1cc(/C=C2\C(=O)NC(=O)N(c3ccc(Br)cc3)C2=O)c(C)n1-c1cc(C(=O)O)cc(C(=O)O)c1	56µM*	-4%	22µM*	-77*	12µM*	?
CC(Cc1ccc(C(C)(C)C)cc1)CN1CC(C)OC(C)C1 (stereo unspecified)	·	-2%	·	·	·	·
CC(C)(C)OC(=O)N1CC(O)CC1C(=O)OCC(=O)c1ccc(-c2ccccc2)cc1 (stereo unspecified)	-33%	-19%	?	0	-1%	28%
C=C(C)[C@]12C[C@@H](C)[C@@]34O[C@](Cc5ccccc5)(O[C@@H]1[C@@H]3C=C(COC(=O)Cc1ccc(O)c(OC)c1)C[C@]1(O)C(=O)C(C)=C[C@@H]41)O2	·	-29%	·	·	·	·
CN1CCCCC1Cn1cc(C(=O)c2cc([N+](=O)[O-])ccc2I)c2ccccc21 (stereo unspecified)	·	9%	·	·	·	·
O=C(Nc1nn[nH]n1)c1cccc([N+](=O)[O-])c1	79µM*	9%	22µM*	-4	-4%	20%
COCCNC(=O)Cn1cc(/C=C2\C(=O)NC(=O)N(c3cccc(C)c3C)C2=O)c2ccccc21	-2%	-4%	-8%	5	3.8µM*	47%
Fc1ccccc1CN1CCN(c2ccc(Cl)cc2)CC1	-1%	15%	-7%	-7	-1%	28%
CC(=O)C1=NOC(CNc2ncc(C(F)(F)F)cc2Cl)C1 (stereo unspecified)	3%	0%	4%	-7	-2%	42%
Nc1nonc1C(=O)N/N=C/c1ccc([N+](=O)[O-])o1	56µM*	-8%	?	?	0%	?
